Molecules are shown by their SMILES. “And” between values parts separate entries of the source, which are not always exact repeats. Equal values may be shown once. Results filed as inconclusive are left out. A call without a number means that no potency is given here. The source made the active and inactive calls. The call rests on the fitted dose curve; in most records, active means well fitted inhibition curve with a large enough effect in the signal ratio in the repeat runs (not every such curve was filed as active); inconclusive means weak or mixed curves; inactive means flat fitted curve, though single readings scatter; the % refers to the signal ratio. Starred links: 1 amine or outer side, 2 acyl side, 3 side chain; linkers in the order of their positions; H or OH if unused. Positions of bridges follow the written chain, without caps; N, C: chain ends. Non-standard residues stand in square brackets, D forms with d. Residues, ends and D or L forms follow the SMILES beside them. Chains are numbered I, II in the order given. Actinocin(9to1) = Cc1c2oc3c(C)ccc(C(=O)[*:1])c3nc-2c(C(=O)[*:2])c(N)c1=O; NMeV = CN[C@H](C(=O)O)C(C)C; Sar = CNCC(=O)O
Potency means the concentration at half of the fitted maximal effect.

Progesterone receptor (Homo sapiens), sequence (P06401 whole entry, looked up): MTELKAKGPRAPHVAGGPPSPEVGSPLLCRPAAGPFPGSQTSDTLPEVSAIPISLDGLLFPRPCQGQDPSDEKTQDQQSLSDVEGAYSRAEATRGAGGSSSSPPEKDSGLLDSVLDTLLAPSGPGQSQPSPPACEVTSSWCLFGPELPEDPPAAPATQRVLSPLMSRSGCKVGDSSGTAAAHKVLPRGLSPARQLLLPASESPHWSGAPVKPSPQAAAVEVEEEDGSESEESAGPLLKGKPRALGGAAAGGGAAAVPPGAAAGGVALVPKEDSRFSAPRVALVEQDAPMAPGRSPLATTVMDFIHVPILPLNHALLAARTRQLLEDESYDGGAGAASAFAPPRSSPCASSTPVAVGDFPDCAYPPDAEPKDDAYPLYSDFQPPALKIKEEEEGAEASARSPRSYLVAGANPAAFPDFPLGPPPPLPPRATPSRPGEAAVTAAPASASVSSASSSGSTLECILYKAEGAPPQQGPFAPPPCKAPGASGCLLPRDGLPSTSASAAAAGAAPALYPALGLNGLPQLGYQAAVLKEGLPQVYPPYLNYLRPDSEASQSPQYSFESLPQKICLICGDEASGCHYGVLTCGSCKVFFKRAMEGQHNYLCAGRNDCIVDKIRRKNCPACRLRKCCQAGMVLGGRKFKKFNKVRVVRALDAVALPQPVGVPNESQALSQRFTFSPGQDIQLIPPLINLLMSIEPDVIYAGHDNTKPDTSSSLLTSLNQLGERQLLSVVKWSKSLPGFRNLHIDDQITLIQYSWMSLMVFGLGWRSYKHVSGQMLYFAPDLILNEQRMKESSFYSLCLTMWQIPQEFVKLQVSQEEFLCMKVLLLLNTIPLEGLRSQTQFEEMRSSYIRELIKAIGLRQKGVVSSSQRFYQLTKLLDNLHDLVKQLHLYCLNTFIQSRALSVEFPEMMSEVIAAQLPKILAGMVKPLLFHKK

This assay deals with Progesterone receptor (Homo sapiens) (UniProt P06401). As to the kind of experiment: qHTS assay to identify small molecule antagonists of the progesterone receptor (PR) signaling pathway (AID 1346795). To be noted: PR-UAS-bla HEK293T, beta-lactamase FRET ratio, 16 h; series mostly up to 92.4 µM. An excerpt:
National Center for Advancing Translational Sciences [NCATS]
NIH Chemical Genomics Center [NCGC]
U.S. Environmental Protection Agency [EPA]
National Institutes of Environmental Health Sciences [NIEHS]
National Toxicology Program [NTP]
U.S. Food and Drug Administration [FDA]
Progesterone receptor (PR), a nuclear hormone receptor, plays an important role in development, metabolic homeostasis and reproduction. […] Endocrine disrupting chemicals (EDCs) and their interactions with steroid hormone receptors like PR causes disruption of normal endocrine function. To identify the compounds that inhibit PR signaling, a PR-UAS-bla GripTite cell line i.e. PR-UAS-bla HEK293T (Invitrogen, Carlsbad, CA, USA) containing a beta-lactamase reporter gene under the control of an Upstream Activator Sequence (UAS) was used to screen Tox21 10K compound library.
Tox21 Assay Protocol Summary:
PR-UAS-bla HEK293T cells were dispensed at 3,000 cells/4 uL of assay medium containing 2% charcoal stripped FBS per well into black wall/clear-bottom 1536-well plates using a Multidrop Combi (ThermoFisher Scientific, Waltham, MA) dispenser. After the assay plates were incubated at a 37C and 5% CO2 for 6 hr, 23 nL of compounds dissolved in DMSO, positive controls or DMSO only was transferred to the assay plate by a Pintool station (Kalypsys, San Diego, CA), followed by addition of 1 uL (1nM as final concentration) of Promegestone (R5020) in assay medium using a BioRAPTR FRD (Flying Reagent Dispenser, Aurora Discovery, San Diego, CA). The plates were incubated at 37C and 5% CO2 for 16 hr. Then 1 uL of LiveBLAzer B/G FRET substrate was added using a FRD. After the plates were incubated at room temperature for 2 hours, fluorescence intensity was measured by an Envision plate reader (PerkinElmer, Shelton, CT).
Consider `CC(=O)N[C@@H](CS)C(=O)O`, for which the Potency entry is “inactive”.
Consider `c1ccc2n[nH]nc2c1`, for which the Potency result was “inactive”.
Consider `Cc1c2oc3c(C)ccc(C(=O)N[C@@H]4C(=O)N[C@H](C(C)C)C(=O)N5CCC[C@H]5C(=O)N(C)CC(=O)N(C)[C@@H](C(C)C)C(=O)O[C@@H]4C)c3nc-2c(C(=O)N[C@@H]2C(=O)N[C@H](C(C)C)C(=O)N3CCC[C@H]3C(=O)N(C)CC(=O)N(C)[C@@H](C(C)C)C(=O)O[C@@H]2C)c(N)c1=O` (I: T[dV]P[Sar][NMeV] / II: T[dV]P[Sar][NMeV]; ester I:1-I:C, II:1-II:C; linker I:N-II:N via Actinocin(9to1)), for which the Potency was 26.6 nM (active) and 33.5 nM (active).
`COC(=O)/C=C/c1ccccc1`: the Potency entry was “inactive”.
As to `COc1cc(C(=S)N2CCOCC2)ccc1O`, the Potency entry is “inactive”.
Turning to `Cc1cc(C(C)(C)C)c(O)c(C(C)(C)C)c1`, the Potency result is “inactive”.
As for `c1cc(C(c2ccc(OCC3CO3)cc2)C(c2ccc(OCC3CO3)cc2)c2ccc(OCC3CO3)cc2)ccc1OCC1CO1` (stereo not given), the Potency entry is “inactive”.
Consider `CC(=O)C1=C(C)[C@@H]2C[C@@]3(C1)[C@H](C)CC[C@H]3C2(C)C`, for which the Potency result is “inactive”.
For the compound `Cc1cccc2n[nH]nc12`, the Potency result is “inactive”.
With `O`, the Potency entry is “inactive”.
As to `CCn1c2ccccc2c2cc(N)ccc21`, the Potency was 34.4 µM (active).
As to `COc1ccc(COC(C)=O)cc1`, the Potency entry is “inactive”.
The result for `c1ccc2c(c1)CCCC2C1=NCCN1` (stereo not given) reads “inactive”; that for `NCCCCCC(=O)O`, “inactive”.
As for `CCN(CC)C(=O)Nc1ccc(OCC(O)CNC(C)(C)C)c(C(C)=O)c1` (stereo not given), the Potency result was “inactive”.
Take `COC(c1ccccc1)(c1ccccc1)[C@H](Oc1nc(C)cc(C)n1)C(=O)O`: the Potency entry is “inactive”.
In the case of `O=C(O[C@@H]1Cc2c(O)cc(O)cc2O[C@@H]1c1cc(O)c(O)c(O)c1)c1cc(O)c(O)c(O)c1` it was “inactive”; in that of `NCCO`, “inactive”; in that of `Nc1nc2ccccc2[nH]1`, “inactive”.
With `C#CC(C)(CC)OC(=O)c1ccccc1C(=O)O` (stereo not given), the Potency result is “inactive”.
For `CC(=O)OCC1=C(C(=O)O)N2C(=O)[C@@H](NC(=O)Cc3cccs3)[C@H]2SC1`, the Potency entry is “inactive”.
Take `CCN1CCCC1CNC(=O)c1cc(S(=O)(=O)CC)c(N)cc1OC` (stereo not given): the Potency entry was “inactive”.
Regarding `CCCN[C@H]1CCc2nc(N)sc2C1`, the Potency entry is “inactive”.
Turning to `Oc1ccc(Cl)cc1Cc1cc(Cl)ccc1O`, the Potency is 15.6 µM (active) and 15.4 µM (active) and 18.8 µM (active).
`c1cnc2cc3c(cc2n1)C1CNCC3C1`: the Potency entry was “inactive”.
As to `NC(=Nc1ccccc1)Nc1ccccc1`, the Potency entry is “inactive”.
`CCC(CO)(CO)COCC(CC)(CO)CO`: the Potency entry was “inactive”.
The result for `CC(=O)CC(=O)Nc1ccc2[nH]c(=O)[nH]c2c1` reads “inactive”; that for `O=C(O)CP(=O)(O)O`, “inactive”; that for `CC(C(O)c1ccc(O)cc1)N1CCC(Cc2ccccc2)CC1` (stereo not given), “inactive”.
Regarding `CC(N)=O`, the Potency entry is “inactive”.
As to `OCCN1CCNCC1`, the Potency result was “inactive”.
The result for `O=C1Nc2ccccc2C1(c1ccc(O)cc1)c1ccc(O)cc1` reads 54.5 µM (active); that for `C=C(C)C1CC=C(C)C(OC(C)=O)C1` (stereo not given), “inactive”.
`CCn1cc(C(=O)O)c(=O)c2cc(F)c(N3CCNC(C)C3)c(F)c21` (stereo not given): the Potency result was “inactive”.
Regarding `CC(C)CCOC(=O)c1ccc(N(C)C)cc1`, the Potency result was “inactive”.
The result for `C=CC(=O)OCCCCCCCC` reads “inactive”.
The result for `O=C(O)CCc1ccccc1` reads “inactive”; that for `O=C1CC2(CCCC2)CC(=O)N1CCCCN1CCN(c2ncccn2)CC1`, “inactive”; that for `O=Cc1ccc(Cl)cc1`, “inactive”.

These data come from PubChem BioAssay (Tox21).
